A selection: hits, their analogues and other compounds. The true share with any hit is near 7.5%.
ELG1 genotox: genotoxicity induction in ELG1-luciferase HEK293T cells; HEK293T ELG1-luciferase reporter, luminescence, 16 h; Potency, µM (top dose mostly 46 µM), inactives show at the highest dose activity change, positive = activation, most hits filed as activators; 330,000 compounds, 1.3% hits; AID 504466; also: % of control where 0% means no effect; nearly all actives have a fitted effect of over 60% in size
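DMSO vehicle served as control against compound-treated ELG1-luciferase HEK293T cells; exposure lasted 16 hr at 37 °C and 5% CO2, followed by ONE-Glo luminescence detection after 30 min.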
NPC1 promoter act: activates the NPC1 promoter; Huh7 NPC1 promoter luciferase reporter, 24 h; Potency, µM (series often up to 9.22 µM), without a hit: at the top dose activation, most hits filed as activators; 320,000 compounds, 2.4% hits; AID 485313; also: % of control where 0% means no effect; nearly all actives have a fitted effect of over 60% in size
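Compounds in DMSO were transferred onto Huh7 NPC1-luciferase reporter cells pre-incubated 2 h; after 24 h at 37 °C, Amplite reagent was dispensed and luminescence recorded 10 min later.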
Luc counter: blocks Kinase-Glo luciferase, a counter-screen artifact; Q27757; Kinase-Glo luciferase, ATP luminescence, 8 min; Potency, µM (series often up to 38.3 µM), for inactives: top-dose activity change, negative = inhibition, hits mostly inhibitors; 200,000 compounds, 0.28% hits; AID 1379; also: % is scaled to controls: 0 for no effect and ±100 for the full control effect; nearly all actives have a fitted effect of over 60% in size
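Light output from Kinase-Glo luciferase with luciferin and 10 uM ATP in 50 mM imidazole pH 7.2, KCl, MgCl2, Tween 20, BSA; compound pin-delivered, 8-min ambient incubation, then luminescence read.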
Rab9 prom act: Rab9 promoter activation; Huh7 Rab9 promoter-luciferase reporter, luminescence, 24 h; Potency, µM (top dose mostly 9.22 µM), for the others: top-dose activation, negative = inhibition, most hits filed as activators; 320,000 compounds, 2.8% hits; also: % of control where 0% means no effect; nearly all actives have a fitted effect of over 60% in size
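Stable Rab9-luc Huh7, 1500 cells/well, 2 h settle; cmpd in DMSO, 24 h, 37 °C/5% CO2; luciferase reagent 10 min RT; luminescence.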
SMN2 splice up: enhancers of SMN2 splice variant expression | HEK293 SMN2-luciferase splicing reporter, luminescence, 30-36 h | Potency, µM (highest dose often 46.1 µM), without a hit: top-dose activity change, positive = activation, most hits filed as activators | 210,000 compounds, 2.8% hits; also: % of control where 0% means no effect; nearly all actives have a fitted effect of over 55% in size
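HEK293 cells carry an SMN2 minigene-luciferase reporter in which exon 7 inclusion puts luciferase in frame. Cells were seeded at 2000 cells/well, attached for 10-12 hours, then exposed to compounds for 30-36 hours at 37C before ONE-Glo luminescence.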
FLuc modulator: counter-screen for miR-21 project: firefly luciferase inhibitors or activators | P08659 | purified FLuc, Km substrates, luminescence inhibition | Potency, µM (titrated, usually from 57.5 µM), for inactives: top-dose activity change, negative = inhibition, actives largely listed as inhibitors | 360,000 compounds, 6.9% hits;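 also: plate controls were vehicle for no effect and reference inhibitor for full effect; nearly all actives have a fitted effect of over 55% in size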
Target sequence (P08659 whole entry, looked up): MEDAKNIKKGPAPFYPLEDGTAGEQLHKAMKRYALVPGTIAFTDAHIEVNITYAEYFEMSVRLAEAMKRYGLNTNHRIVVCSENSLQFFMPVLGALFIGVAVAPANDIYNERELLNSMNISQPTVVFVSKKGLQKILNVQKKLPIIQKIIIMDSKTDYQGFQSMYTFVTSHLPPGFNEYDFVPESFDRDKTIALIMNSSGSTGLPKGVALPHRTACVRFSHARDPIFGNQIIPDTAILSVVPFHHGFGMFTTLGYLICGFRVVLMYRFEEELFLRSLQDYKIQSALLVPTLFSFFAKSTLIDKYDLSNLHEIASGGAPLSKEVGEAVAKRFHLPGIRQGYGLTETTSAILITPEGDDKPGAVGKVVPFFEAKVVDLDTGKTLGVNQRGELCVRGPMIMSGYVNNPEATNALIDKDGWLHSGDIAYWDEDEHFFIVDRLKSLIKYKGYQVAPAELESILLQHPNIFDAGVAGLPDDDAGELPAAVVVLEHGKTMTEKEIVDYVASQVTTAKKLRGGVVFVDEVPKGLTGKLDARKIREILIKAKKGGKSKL
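Purified P. pyralis luciferase, 10 nM final, with Km-level 10 uM D-luciferin and 10 uM ATP in 50 mM Tris acetate pH 7.5, 10 mM Mg acetate, 0.01% Tween-20, 0.05% BSA; 6-point qHTS titration about 60 µM downward; luminescence read.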
* marks the source's active call; other numbers are inactive results; ? = inconclusive; nt = no result given; [ ] = another dose, or the depositor's remark. Calls follow the shape of the dose curve; as a rule, active = well fitted curve in the direction sought with a large enough effect; inconclusive = small, poorly fitted or top-dose-only effect, or another doubt; inactive = no such curve, though single readings can be large; an effect the other way counts as inactive or inconclusive. Potency is read from the fitted curve at half-maximal effect.

SMILES | ELG1 genotox | NPC1 promoter act | Luc counter | Rab9 prom act | SMN2 splice up | FLuc modulator
Cc1nc2ncccn2c1-c1csc(NCc2ccco2)n1 | 16% | 0% | -2% | -8% | -24% | -16%
COc1ccccc1C(=O)NCCC(=O)NC1CCC(C)CC1 (stereo not given) | ? | ? | nt | 4µM* | nt | 13µM*
COc1ccc(CN=C2NN=C(c3cccc(OC)c3)CS2)cc1 | -7% | 28% | -4% | ? | 28µM* | ?
COc1ccc(C(=O)C2CCCN(C(=O)CCc3scnc3C)C2)c(C)c1 (stereo not given) | ? | ? | -8% | ? | nt | 19µM*
Cc1ccc(OCC(=O)Nc2cccc(C(=O)OCc3cc(=O)n4nc(C)sc4n3)c2)cc1 | nt | nt | nt | nt | nt | 9.5µM*
Cc1c(C)c2ccc(OCC(=O)Nc3nccs3)cc2oc1=O | 1µM* | 0.28µM* | nt | 0.5µM* | nt | 0.95µM*
Cc1ccccc1C1C(=O)c2ccccc2C1=O | -5% | -5% | nt | 7% | nt | -1%
COc1ccc(C(=O)Nc2ccccc2C(=O)N/N=C/c2ccco2)cc1 | ? | 16% | 2.8µM* | ? | nt | 0.48µM*
C=CCOc1ccc(-c2n[nH]c(=S)o2)cc1 | 7% | -1% | 1% | -2% | nt | 24µM*
Cc1ccc(S(=O)(=O)N2CCOCC2)cc1NC(=O)COc1ccccc1Cc1ccccc1 | -5% | nt | nt | nt | nt | nt
O=C(Nc1ccc2c(c1)OCO2)Nc1ccccn1 | ? | 2.8µM* | -23% | 0.89µM* | nt | 12µM*
COc1ccc(/C=N/Nc2cc(C)nc(-n3nc(C)cc3C)n2)c(OC)c1 | ? | 0% | -1% | -12% | -102% | 17µM*
COc1ccc(C(=O)Nc2ccc3ccccc3n2)cc1OC | ? | 2.8µM* | nt | 2.8µM* | nt | 13µM*
Cc1cccc(NC(=S)N(CCN2CCOCC2)Cc2cc3cc4c(cc3[nH]c2=O)OCCO4)c1 | -4% | -2% | 4% | -13% | nt | -2%
COc1ccc(C(=O)NC2=NCCS2)cc1 | ? | 2.2µM* | nt | 2.8µM* | nt | 19µM*
Cc1nn2c(=O)cc(COC(=O)c3ccc(NC(=O)COc4ccccc4F)cc3)nc2s1 | nt | nt | nt | nt | nt | 1%
COc1ccc(NS(=O)(=O)c2cccc(-c3nnc(-c4ccccc4)o3)c2)cc1 | -4% | -1% | -5% | -4% | -20% | -17%
COc1ccc(Oc2ccc(C(F)(F)F)cc2N)cc1 | 11% | 17% | nt | ? | nt | 17µM*
Cc1ccn2c(c1)nc(=S)n2C(=O)c1ccco1 | ? | 4µM* | -10% | 1.6µM* | 18µM* | 1.5µM*
O=C(NC1CC1)c1sc2ccccc2c1Cl | ? | ? | nt | ? | nt | 15µM*
CCOC(=O)C1CCN(C(=O)/C=C/c2ccccc2OC)CC1 | 1% | 1% | -1% | -1% | 1% | -5%
COc1cc(/C=C2/CC/C(=C/c3ccc(O)c(OC)c3)C2=O)ccc1O | -4% | -5% | nt | -2% | nt | 11µM*
O=c1c2sccc2nc(SCc2cc(=O)n3cc(Cl)ccc3n2)n1Cc1ccccn1 | ? | ? | 1% | 3.5µM* | 6% | -3%
C(=N\n1cnnc1)/c1cn(-c2cccs2)nc1-c1ccccc1 | ? | 14% | -19% | 8% | ? | 7.6µM*
O=C(C[C@H]1C/C=C\CC[C@H](Cc2ccc(F)cc2)C(=O)OC[C@H]2CCCN2C1=O)N[C@@H](CO)Cc1ccccc1 | 0% | nt | nt | nt | nt | nt
SMILES | ELG1 genotox | NPC1 promoter act | Luc counter | Rab9 prom act | SMN2 splice up | FLuc modulator
O=C(Nc1nc2nccc(-c3ccccc3)n2n1)c1ccc(F)cc1 | 1% | -6% | -1% | 11% | -24% | 1%
CC1CCC2(CC1)NC(=O)N(CC(=O)NCCc1ccc(F)cc1)C2=O (stereo not given) | -2% | -3% | nt | 4% | nt | 0%
Cc1ccccc1C(=O)NCCCc1ccccc1 | 11% | 24% | 0% | 29% | 13µM* | ?
COc1cc(CC(=O)N(C)CC(=O)Nc2ccc(Cl)c(C(F)(F)F)c2)cc(OC)c1OC | -34% | -4% | nt | -3% | nt | 0%
O=C1/C(=C\c2ccc([N+](=O)[O-])cc2)CCc2ccccc21 | 7.3µM* | 21% | 13µM* | 24% | ? | 0.095µM*
COc1ccc(/C=C/C(=O)c2cc(Cl)ccc2O)c(OC)c1 | 3% | ? | nt | 22% | nt | 11µM*
COc1ccc2c(c1)CC/C(=C\Nc1ccc3c(c1)OCO3)C2=O | 8% | 3.5µM* | -9% | 2.5µM* | 35µM* | 1.2µM*
Fc1cccc(CCN2CCNC[C@@H]2CC2CCCCC2)c1 | -1% | 0% | nt | -4% | nt | 3%
CCC1=C(OC(=O)N(CC)CC)N2C(=O)OC(=NCC3CC3)[C@]2(Cc2ccccc2)[C@H]2C1=CC[C@H]1C(=O)N(c3ccccc3)C(=O)[C@H]12 | -6% | -11% | -2% | -7% | -14% | 2%
CCN(Cc1ccccc1)C(=O)Cn1cc(S(=O)(=O)NC)c(S(=O)(=O)NC)c1 | -1% | 4% | nt | 0% | nt | 2%
O=C(C1CCC(CNS(=O)(=O)c2cccs2)CC1)N1CCN(c2ccc(Cl)cc2)CC1 (stereo not given) | -17% | -31% | nt | -40% | nt | 1%
CC(NCC(=O)Nc1ccccc1C(=O)NC1CC1)c1ccc(F)cc1F (stereo not given) | -3% | -3% | nt | 2% | nt | 4%
COc1ccc(NC(=O)c2cc3ccccc3o/c2=N\NS(=O)(=O)c2ccc(C)cc2)cc1 | ? | 1µM* | nt | 0.45µM* | nt | -28%
Cc1cc(=O)n2[nH]c(NC(=O)c3cccc(Cl)c3)nc2n1 | nt | nt | nt | nt | -9% | -17%
Cc1c2cnn(-c3ccccc3)c(=O)c2c(C)n1C(C)C(=O)NCc1cccc(Br)c1 (stereo not given) | nt | nt | nt | nt | -31% | -7%
Clc1ccc(-c2cn3nc4c(nc3n2)CCCC4)cc1 | ? | 0.2µM* | ? | 0.32µM* | 1.8µM* | 0.24µM*
CN(C)C(CNC(=O)c1ccccc1OCc1ccc(Cl)cc1)c1ccco1 (stereo not given) | 3% | 0% | nt | -6% | nt | -22%
Cc1ccccc1OCC(=O)Nc1ccc(C(=O)Nc2ccccc2C(=O)O)cc1 | 0% | -1% | nt | 1% | nt | 6%
Cc1ccc(C2C(=O)N(C3CCCCCC3)CC(=O)N2C(C)C)cc1 (stereo not given) | nt | nt | nt | nt | nt | 4%
C=CCn1c(SCC(=O)Nc2nccs2)nnc1-c1ccco1 | 0% | -2% | -1% | 0% | -7% | 5%
Cc1nc2ccc(-c3nc4ccccc4o3)cc2[nH]1 | ? | 0.71µM* | -12% | 0.45µM* | ? | 2.4µM*
CCOc1ccc(CNC(=O)c2ccc(NC(=O)C3=CSCCO3)cc2)cc1 | 4%[9.26 µM] | 1% | nt | 6% | nt | -6%
COC(=O)c1ccc(-c2nc3ccccc3o2)cc1 | ? | 3.5µM* | -8% | 0.63µM* | ? | 1.9µM*
CCOc1cc(/C=N/Nc2nc(N3CCCC3)nc(N3CCCC3)n2)ccc1O | -2% | -5% | -3% | 1% | -9% | -15%

Screening results from PubChem BioAssay.
